Screening data from PubChem.
Compounds with a hit are over-represented: about 3.2% of the library has one in this group of screens.
TRb SRC2 PPI: TRbeta-SRC2 interaction inhibition | P10828 | TRbeta-SRC2 peptide binding, fluorescence polarization; receptor liganded with 1 µM T3 | Potency, µM (series often up to 106 µM), for the others: at the highest dose activity change, negative = inhibition, actives largely listed as inhibitors | 280,000 tested, 0.065% active;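 also: plate controls were bound peptide for no effect and peptide without receptor for full effect; nearly all actives have a fitted effect of over 50% in size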
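Compounds were added to 0.6 uM TRb ligand-binding domain and 20 nM Texas Red-labeled SRC2 peptide in Tris buffer containing 1 uM T3, incubated 5 hr at ambient temperature, then read by fluorescence polarization.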
Tau fibril ThT: tau fibrillization inhibition (ThT binding); P10636; recombinant tau K18 P301L, heparin-induced fibrillization, ThT fluorescence; Potency, µM (titrated, usually from 57.4 µM), for the others: top-dose activity, negative = inhibition, hits mostly inhibitors; 270,000 tested, 2.1% active; also: nearly all actives have a fitted effect of over 55% in size
Target sequence (P10636 561-689 P618L limits assumed): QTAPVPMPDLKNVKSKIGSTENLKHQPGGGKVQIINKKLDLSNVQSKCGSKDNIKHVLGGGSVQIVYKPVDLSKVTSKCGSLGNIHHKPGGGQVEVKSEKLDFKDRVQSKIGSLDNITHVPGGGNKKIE
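Aggregation was driven by heparin (20 uM final) acting on recombinant tau […] bearing P301L in 100 mM sodium acetate pH 7; fibrils were detected with Thioflavin T.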
TR SRC2 fluor cs: alters Texas Red total fluorescence, flagging assay interference; Potency, µM (doses to about 106 µM), without a hit: at the highest dose fluorescence change, negative = quenching; AID 1479; 280,000 tested, 0.29% active; TRb/SRC2 Texas Red total fluorescence interference; active = well fitted curve in either direction with a large enough effect; inconclusive = small, poorly fitted or top-dose-only effect
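Human TRb ligand-binding domain at 0.6 uM with 20 nM Texas Red SRC2 peptide in Tris buffer containing 1 uM T3 and 5% DMSO, incubated with compound 5 h at ambient temperature. Total fluorescence (555/632 nm) calculated as parallel + 2 × perpendicular.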
Tau fluor counter: counter-screen for tau fibril formation inhibitors | Potency, µM (top dose mostly 57.7 µM), inactives show at the highest dose activity change, negative = decrease | 280,000 tested, 0.93% active | AID 1463 | tau K18 P301L (four-repeat tau fragment) Alexa594 fluorescence, heparin fibrillization; also: nearly all actives have a fitted effect of over 55% in size
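Human K18 P301L tau (15 uM unlabeled plus 0.24 uM Alexa 594-labeled, final) in 100 mM sodium acetate pH 7 was mixed with compound and 20 uM heparin and incubated 6 hr at 37 C.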
GoLoco inh red: inhibitors of human Gai1-RGS12 GoLoco interaction (red fluorophore) | P63096 | Potency, µM (top dose mostly 61.6 µM), inactives show at the highest dose activity, negative = inhibition, usual class: inhibitors | 230,000 tested, 0.44% active | Gai1:RGS12 GoLoco peptide FP, rhodamine, 10 min; active = well fitted inhibition curve with a large enough effect, not every such curve was filed as active; inactive = no such curve, though single readings can be large or run the other way; also: nearly all actives have a fitted effect of over 30% in size
Target sequence (P63096 whole entry, looked up): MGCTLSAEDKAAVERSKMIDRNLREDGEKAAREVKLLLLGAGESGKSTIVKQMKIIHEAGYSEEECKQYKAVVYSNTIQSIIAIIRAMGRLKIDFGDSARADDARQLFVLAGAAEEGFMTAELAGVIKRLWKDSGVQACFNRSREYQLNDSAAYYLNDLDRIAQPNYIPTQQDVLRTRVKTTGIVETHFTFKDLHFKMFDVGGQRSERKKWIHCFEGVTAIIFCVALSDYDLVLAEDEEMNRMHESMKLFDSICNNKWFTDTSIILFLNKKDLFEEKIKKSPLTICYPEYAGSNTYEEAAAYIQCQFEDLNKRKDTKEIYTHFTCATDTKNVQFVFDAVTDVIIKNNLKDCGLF
Tau FP inhib: tau fibrillization inhibition (FP); P10636; 280,000 tested, 0.39% active; K18 P301L tau heparin fibrillization, Alexa594 FP, 6 h; Potency, µM (series often up to 57.7 µM), inactives show top-dose activity, negative = inhibition, most hits filed as inhibitors; also: nearly all actives have a fitted effect of over 55% in size
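Quantitative HTS format: compounds meet 15 uM recombinant K18 P301L tau and Alexa 594-tau tracer in 100 mM sodium acetate pH 7; 20 uM heparin triggers fibrillization at 37 C over 6 hr; FP gives the signal.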
* = called active by the depositor; i = inactive; ? = inconclusive; . = no result shown; [ ] = dose if it differs, or a comment. Unless noted, calls follow the shape of the dose curve; as a rule, active = well fitted curve in the direction sought with a large enough effect; inconclusive = small, poorly fitted or top-dose-only effect, or another doubt; inactive = no such curve, though single readings can be large; an effect the other way counts as inactive or inconclusive. Unless noted, % is scaled to controls: 0 for no effect and ±100 for the full control effect; potency is read from the fitted curve at half-maximal effect.

SMILES	TRb SRC2 PPI	Tau fibril ThT	TR SRC2 fluor cs	Tau fluor counter	GoLoco inh red	Tau FP inhib
CC(O)C#C[Si](C)(C)c1ccccc1 (stereo unspecified)	3%	1%	-1%	0%	3%	2%
CN/N=C(\Cc1nc2ccccc2[nH]1)c1ccc([N+](=O)[O-])cc1	-5%	13µM*	-2%	?	12%	6%
CN1CCN(CN2C(=O)C3C4C=CC(C3C2=O)C2C3C(=O)N(CN5CCN(C)CC5)C(=O)C3C42)CC1 (stereo unspecified)	.	.	.	.	-1%[14.2 µM]	.
COC(=O)[C@@H](NC(=O)N1CCc2nc(-c3ccccc3)c3c(c2C1)CO[C@@H](C)C3)C(C)C	6%[11.2 µM]	6%[11.5 µM]	-3%[11.2 µM]	3%[11.6 µM]	-1%[14.2 µM]	-3%[11.6 µM]
COC(=O)c1sc(NC(=O)CSc2n[nH]c(N)n2)c(C(=O)OC)c1C	2%	-6%	-3%	-11%	6%	-4%
CCCC1Nc2ccc(C(=O)O)cc2C2C=CCC12 (stereo unspecified)	3%	22µM*	8%	?	34%	?
COc1ccc(NC(=O)CSc2nnc(-c3cccs3)n2C)cc1OC	-9%	-8%	0%	-6%	5%	-4%
COc1ccc(-c2nc3c(c4c2C[C@H](c2ccccc2)OC4)CN(C(=O)Nc2cccc(C#N)c2)CC3)c(C)c1	-2%[11.2 µM]	-1%[11.5 µM]	-3%[11.2 µM]	-12%[11.6 µM]	1%[14.2 µM]	-3%[11.6 µM]
CC(C)CC(C)(O)C#CC(C)(O)CC(C)C (stereo unspecified)	2%[201 µM]	.	-2%[201 µM]	.	.	.
O=C1[C@@H]2[C@@H](C(=O)N1c1ccc(OCc3ccccc3)cc1)[C@@H]1c3ccccc3[C@@H]2[n+]2ccccc21	.	.	.	.	2%[14.2 µM]	.
O=C(Nc1ccc(N2CCN(c3ccc(C(F)(F)F)cn3)CC2)nc1)c1cccs1	3%	?	-1%	?	96%	-3%
CCCOC(=O)c1ccc(Oc2cn[nH]c2-c2ccc(OCC)cc2O)cc1	6%	-8%	-2%	8.9µM*[quencher]	-1%	?
CC1=c2c(oc3cc(O)c(Nc4c(C)cc(O)cc4O)c(C)c23)=CC(=O)C1=Nc1c(C)cc(O)cc1O	.	.	.	.	3.2µM*	.
O=C1NC(=S)S/C1=C\c1coc2ccccc2c1=O	-23%	7.9µM*	14%	-4%	20%	-8%
CNC(=S)N(CCc1c(C)[nH]c2ccc(C)cc12)Cc1cccs1	-2%	?	-1%	20µM*[quencher]	-1%	6%
COc1ccc(N=C2NN=C(c3c(C)[nH]c4ccccc34)CS2)cc1	-1%	?	-4%	25µM*[quencher]	13%	-17%
O=[N+]([O-])c1ccc(N2CCOCC2)cc1O	-11%	?	-4%	-14%	3%	-2%
COc1ccc(NC(=O)c2cc(S(=O)(=O)NCC3COc4ccccc4O3)ccc2F)cc1 (stereo unspecified)	-4%	-8%	5%	?	3%	2%
ClC1=C(Cl)C(Cl)(Cl)C(Cl)=C1Cl	0%[201 µM]	.	0%[201 µM]	.	4%	.
N#CCCN1CCN(C(=S)c2ccc(-c3ccc(Cl)cc3)o2)CC1	-2%	20µM*	-3%	-23%	15%	5%
CCOCCO	5%	.	-1%	.	11%	.
CSc1nsc(N/N=C/c2ccccc2)c1C#N	-3%	?	-2%	?	-7%	4%
Cc1ccc(Nc2c(-c3c[nH]c4ccccc34)nc3cc(C)ccn23)cc1	3%	?	-14%	11µM*[quencher]	.	3%
COc1ccc(-c2csc(NC(=O)c3ccccc3NS(=O)(=O)c3ccc(F)c(F)c3)n2)cc1	11%	22µM*	-19%	?	2%	?
Nc1ccc(Nc2ccccc2N)cc1	6%	16µM*	-3%	14µM*[quencher]	90%	?
SMILES	TRb SRC2 PPI	Tau fibril ThT	TR SRC2 fluor cs	Tau fluor counter	GoLoco inh red	Tau FP inhib
O=C(Nc1ccc(N2CCN(c3ncccc3C(F)(F)F)CC2)nc1)c1cccs1	-1%	7.9µM*	-4%	13µM*[quencher]	16%	9%
Cc1nc(C)c(C(=O)Nc2ncc([N+](=O)[O-])s2)o1	2%	25µM*	-10%	-23%	15%	?
COc1cc(OC)c(NC(=O)c2ccco2)cc1Cl	-2%	-5%	0%	-9%	-3%	-3%
COc1cccc(OCc2cc(/C=N/Nc3ccc(C(=O)O)cc3)ccc2OC)c1	5%	?	-6%	11µM*[quencher]	8%	4%
CN=c1scc(C)n1/N=C/c1ccc(O)cc1O	-9%	16µM*	-15%	?	11%	11%
COC(=O)N[C@@H](/C=C/c1ccccc1)/C(C(=O)OC)=C(\C)NCc1ccccc1	2%	-9%	-1%	-6%	6%	-2%
Cc1ccc(CN(Cc2ccco2)C(=O)c2oc3ccc(C)cc3c2C)cc1	0%	-13%	4%	-13%	.	-6%
Nc1n[nH]c(C2CC2)c1N=Nc1ccc(Cl)cc1	-7%	10µM*	-5%	16µM*[quencher]	4%	13%
Cc1nc(NCc2ccccc2)c2nc(-c3ccccc3)n(CCN3CCCC3)c2n1	2%	1%	-4%	0%	9%	6%
O=C(Nc1ccc(N2CCCC2)c(S(=O)(=O)Nc2cccc(C(F)(F)F)c2)c1)c1cccs1	2%	-13%	-1%	10µM*[quencher]	56%	7%
Cc1cc(C)cc(C(=O)Nc2ccc(N3CCCC3)cc2)c1	-6%	1%	-3%	-1%	-3%	2%
O=C(O)CSc1ccc(N=C=S)cc1	.	.	.	.	3%[14.2 µM]	.
O=C(COc1ccccc1)OCc1csc(Nc2ccccc2)n1	2%[53 µM]	?	-3%[53 µM]	?	-3%	14%
O=C(Cn1c(=O)n(Cc2nc(-c3ccccc3)no2)c(=O)c2cc3c(cc21)OCO3)Nc1cccc(C(F)(F)F)c1	-4%	?	-2%	-9%	.	10µM*
Nc1cc2nc3ccccc3oc-2cc1=O	-11%	7.1µM*	8%	?	23%	11µM*
CCOC(=O)C1=C(C)n2c(s/c(=C3\C(=O)Nc4ccccc43)c2=O)=NC1c1ccc(OC)cc1 (stereo unspecified)	-1%	16µM*	-2%	?	-5%	?
O=C(Nc1ccc(OCC(F)(F)C(F)F)c(C(F)(F)F)c1)c1ccccc1O	6%	?	1%	?	7%	25µM*
